From ChEMBL document CHEMBL1157539, “Thousands of chemical starting points for antimalarial lead identification” (Nature, 2010)

These compounds were tested on Plasmodium falciparum (assay: GSK_TCMDC: Inhibition of Plasmodium falciparum Dd2 in whole red blood cells, using parasite LDH activity as an index of growth. Test compounds present at 2uM).
Assay type: functional

Point of comparison: `COc1ccc(N2CCN(CCCCNC(=O)c3ccc(NC(=O)c4ccc(Cl)cc4)cc3)CC2)c(C)c1`, Inhibition 51%. Against it:
- COc1cccc(Nc2nccc(-c3c(-c4cccc(NC(=O)c5c(F)cccc5F)c4)nn4ccccc34)n2)c1 — higher, 98%
- CN1CCN(CCCCCNc2c3ccccc3nc3ccccc23)CC1.Cl — lower, 0%
- CC1(C)NC(=N)N=C(NOCC=Cc2ccccc2)N1 — lower, 2%
- O=C(/C=C/c1ccc(Cl)c(Cl)c1)NCCCCCN1CCCC(CNC(=O)c2sc3ccccc3c2Cl)C1 (stereo not given) — lower, 0%

The compounds below were run on HepG2 (assay: GSK_TCMDC: Percent inhibition of human HepG2 cell line. Test compounds present at 10uM.).
Assay type: functional

Point of comparison: `COc1ccc(CCNCC(O)c2cccc(Br)c2)c(Cl)c1OC.Cl` (stereo not given), Inhibition 18%. Against it:
- Nc1c2ccccc2nc2ccc(-c3ccccc3)cc12 — higher, 100%
- CC(CN1CCN(C)CC1)C(=O)Nc1cccc(-c2ccc(-c3nc4cc(C(F)(F)F)ccc4[nH]3)cc2)c1 (stereo not given) — lower, 11%
- Cc1nc2nc(N)nc(N)c2c(C)c1Cc1ccc(O)cc1.Cl — higher, 64%
- Cc1cccc2nc(-c3cccc(-c4cccc(NC(=O)Nc5ccccc5)c4)c3)[nH]c12 — lower, 8%
- O=C(/C=C/c1ccc(Cl)c(Cl)c1)NCCCCCN1CCC(NC(=O)Nc2ccc(F)c(F)c2)CC1 — higher, 24%
- CCN(CC)CCN1C(=O)c2oc3ccc(Cl)cc3c(=O)c2C1c1ccc(SC)cc1 (stereo not given) — lower, 0%
- Cc1cc2ncn(-c3nccc(NCc4ccc(F)cc4)n3)c2cc1C.O=C(O)C(F)(F)F — lower, 10%
- O=C(Cc1ccc(Cl)cc1)Nc1cc(Cl)ccc1Cn1cnc(N2CCNCC2)cc1=O.O=C(O)C(F)(F)F — lower, 9%
- CCNc1cc(-c2cccc(OC)c2)nc(Nc2ccc(F)cc2)n1 — lower, 11%
- O=C(NCCc1ccccc1)N(Cc1ccc(-c2cccc(CN3CCNCC3)c2)cc1)C1CCN(Cc2ccccc2)CC1.O=C(O)C(F)(F)F — higher, 27%
- CCOC(=O)CNCC(=O)c1ccc(OCc2ccccc2)cc1.Cl — lower, 4%
- CCN(CC)CCN(Cc1ccc(-c2ccc(C(F)(F)F)cc2)cc1)C(=O)Cn1c(CCc2cccc(F)c2F)cc(=O)c2c1CCCC2.O=C(O)C(O)C(O)C(=O)O — higher, 93%
- CC(C)CC(C)NC(=O)C1Cc2c([nH]c3cc(Cl)ccc23)C2(CCN(CCc3ccccc3)CC2)N1 (stereo not given) — lower, 15%
- O=C(c1ccc([N+](=O)[O-])o1)N1CCN(c2nc3c(F)cc(F)cc3s2)CC1 — lower, 0%
- COc1ccc2nc3ccccc3c(NCCN3CCN(C)CC3)c2c1 — lower, 11%
- COc1ccc(C(=O)CCC(=O)N(CCC2CCCN2C)Cc2ccc(-c3ccc(CNCCc4ccc(S(C)(=O)=O)cc4)cn3)cc2)cc1F.O=C(O)C(F)(F)F (stereo not given) — lower, 13%
- Cn1nc(-c2ccc(NC(=O)Nc3cc(C(F)(F)F)cc(C(F)(F)F)c3)c(F)c2)c2cnc(NCCN3CCOCC3)nc21.O=C(O)C(F)(F)F — higher, 43%
- CCOC(=O)c1cn(CC)c2cc(N3CCCCCC3)c(F)cc2c1=O — lower, 0%
- COc1ccc(NC(=O)Nc2cccc(-c3cccc(-c4nc5ccccc5[nH]4)c3)c2)cc1 — higher, 41%
- CS(=O)(=O)O.FC(F)(F)COc1c(CNCCCCCCNCc2ccc3ccccc3c2OCC(F)(F)F)ccc2ccccc12 — higher, 100%
- COc1ccc2ncc(F)c(CCN3CC[C@H](NC(=O)c4ccc5c(n4)NC(=O)CS5)[C@H](O)C3)c2n1.Cl — higher, 20%
- COc1ccc2[nH]ccc(=NN=Cc3cccc(F)c3)c2c1 — lower, 13%
- O=c1cc(NCCC(CNCc2ccoc2)NCc2cc(Br)cc(Br)c2)[nH]c2ccccc12 (stereo not given) — lower, 0%
- COc1ccc(F)cc1-c1ccc(C(=O)N2CCCN(c3ccc(C(F)(F)F)cn3)CC2)cc1 — lower, 4%
- CN(C)c1ccc(-c2ccc(C(=O)NC3CCN(Cc4ccc(C(C)(C)C)cc4)CC3)s2)cc1.O=C(O)C(F)(F)F — higher, 35%
- O=C(Nc1cccc(-c2nn3ncccc3c2-c2ccnc(Nc3cccc(C(F)(F)F)c3)n2)c1)c1c(F)cccc1F — higher, 49%
- CCN(CC)CCCC(C)Nc1c2ccccc2nc2ccc3ccccc3c12.Cl (stereo not given) — higher, 24%
- Cc1noc(C)c1CN1Cc2ccccc2OC2(CCN(Cc3c[nH]c4cnccc34)CC2)C1.O=C(O)C(F)(F)F — higher, 19%
- CCC[C@@H]([C@@H](CC(C)C)C(=O)N[C@H](C(=O)Nc1nccs1)C(C)(C)SCCNC(=O)OCC)N(O)C=O — lower, 0%
- COc1cc2nc(N3CCC(CCCC4CCNCC4)CC3)nc(NCc3ccccn3)c2cc1OC.O=C(O)C(F)(F)F — lower, 2%
- O=C(/C=C/c1ccc(Cl)c(Cl)c1)NCCCCCN1CCC(C(=O)Nc2cccc(Cl)c2)CC1 — higher, 48%
- COc1ccc(Cl)cc1N1CCN(CCCNC(=O)c2ccc(-c3nc4cc(Cl)c(F)cc4[nH]3)cc2)CC1 — lower, 3%
- CNC(=O)Cc1ccc(C(=O)Nc2cccc(-c3csc(-c4nc5ccccc5[nH]4)c3)c2)cc1 — higher, 36%
- O=C(Nc1cccc(CN2CCCN(CCc3ccccc3)CC2)c1)c1ccc(Cl)c(Cl)c1.O=C(O)C(F)(F)F — higher, 41%
- COc1cccc(Nc2nccc(-c3c(-c4cccc(NC(=O)c5c(F)cccc5F)c4)nn4ccccc34)n2)c1 — higher, 35%
- COc1ccc(N2CCN(CCCCNC(=O)c3ccc(NC(=O)c4ccc(Cl)cc4)cc3)CC2)c(C)c1 — higher, 42%
- CN1CCN(CCCCCNc2c3ccccc3nc3ccccc23)CC1.Cl — higher, 57%
- CC1(C)NC(=N)N=C(NOCC=Cc2ccccc2)N1 — higher, 35%
- O=C(/C=C/c1ccc(Cl)c(Cl)c1)NCCCCCN1CCCC(CNC(=O)c2sc3ccccc3c2Cl)C1 (stereo not given) — higher, 42%
